Measured values from PubChem BioAssay (EPA / NIEHS).
Active and inactive are the calls of the source. Rule for the calls: active = hit-call score of the fitted dose curve at least 0.9, where 1 is the maximum; inactive = score below 0.9.

Each compound was assayed on Eotaxin 3, CCL26 (gene 10344) (assay: BSK_BF4T_Eotaxin3: BioMAP Diversity Plus: BF4T Assay for Eotaxin 3 Biomarker Activity (AID 2284258)). Conditions: primary human bronchial epithelial cells with fibroblasts.
Experimental: BSK_BF4T is a cell-based, multiplexed-readout assay that uses bronchial epithelial cells and dermal fibroblasts, a human vascular primary cell, with measurements taken at 24 hours after chemical dosing in a microplate: 96-well plate.BSK_BF4T_Eotaxin3 is an assay component measured in the BSK_BF4T assay. It measures Eotaxin-3 antibody related to regulation of gene expression using ELISA technology.Data from the assay component BSK_BF4T_Eotaxin3 was analyzed at the endpoint, BSK_BF4T_Eotaxin3, in the positive analysis fitting direction relative to DMSO as the negative control and baseline of activity. Using a type of binding reporter, gain or loss-of-signal activity can be used to understand protein changes. To generalize the intended target to other relatable targets, this assay endpoint is annotated to the 'cytokine' intended target family, where the subfamily is 'chemotactic factor'.
The levels of cell surface (or secreted, indicated by the prefix "s") biomarker endpoints were measured by ELISA. Overt cytotoxicity to cells in confluent adherent cultures (all systems other than the BT system) was assessed by measuring total protein levels using sulforhodamine B (SRB) staining in parallel cultures at the time of biomarker measurements, indicated as SRB endpoints. For proliferation assays for adherent cell types, individual cell types are cultured at sub-confluence and relative cell numbers quantified by SRB staining at time points optimized for each system (48 h: 3C and CASM3C systems; 72 h: BT and HDF3CGF systems; 96 h: SAg system). SRB was performed by staining cells with 0.1% SRB after fixation with 10% TCA and reading wells at 560 nm.Viability and proliferation of PBMC (T cells) was quantified by Alamar Blue reduction for the SAg and BT systems. For PBMC viability (referred to as PBMC Cytotoxicity within the assay endpoint names), cells were plated (75,000/well in a 96-well plate) and then chemical samples added for 1 h before addition of activators, SEB and TSST-1 (20 ng/mL final concentration each). Cells were incubated for 90 h. Then, Alamar Blue (20 uL/well) (Invitrogen, Cat DAL1100) was added for 6 h, and the plates were read with a fluorescence microplate reader at 546/580 nm (excitation/emission). For PBMC proliferation, cells were plated and activated as above but incubated for only 16 h prior to addition of Alamar Blue. Plates were read after 6 h.

Compound | outcome
FC(F)C(F)(F)COCC1CO1 (stereo not given) | inactive
NCC(F)(F)C(F)(F)C(F)(F)C(F)(F)F | inactive
O=C(Cl)C(F)(F)C(F)(F)C(F)(F)C(=O)Cl | inactive
OCCC(F)(F)C(F)(F)C(F)(F)C(F)(F)F | inactive
O=S(=O)(O)CCC(F)(F)C(F)(F)C(F)(F)C(F)(F)C(F)(F)C(F)(F)F | inactive
OC(O)(C(F)C(O)(O)C(F)(F)F)C(F)(F)F | inactive
C[Si](C)(C)C(F)(F)C(F)(F)C(F)(F)F | inactive
FC(F)(F)COC(OCC(F)(F)F)OCC(F)(F)F | inactive
FC(F)(F)C(F)(F)C(F)(F)C(F)(F)C(F)(F)C(F)(F)I | inactive
FC(F)=C(F)C(F)(F)C(F)(F)C(F)(F)C(F)(F)C(F)(F)C(F)(F)F | inactive
